The values that follow come from PubChem BioAssay (EPA / NIEHS).

Details in all cases: mRNA level, 48 h; actives raise or lower the signal
Read-out in experiment [1]: sulfotransferase 2A1 (SULT2A1), SULT2A1 (gene 6822)
In words: LTEA_HepaRG_SULT2A1: Life Technologies and Expression Analysis (LTEA) Assay for sulfotransferase 2A1 (SULT2A1) using HepaRG (AID 2283531). The essentials:
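HepaRG, 48 h chemical exposure, 8-pt half-log curve from 100 uM in 0.5% DMSO, duplicates. Readout: TaqMan qRT-PCR of SULT2A1 mRNA, housekeeping-normalized. Bidirectional fit vs DMSO baseline.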

Read-out in experiment [2]: Transforming Growth Factor (TGFA), TGFA (gene 7039)
Briefly: LTEA_HepaRG_TGFA: Life Technologies and Expression Analysis (LTEA) Assay for Transforming Growth Factor (TGFA) using HepaRG (AID 2283532). The essentials: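 Differentiated HepaRG cells exposed 48 hours in serum-free induction medium, 0.5% DMSO vehicle, 8-point half-log series from 100 uM, in duplicate. TGFA mRNA by TaqMan qRT-PCR, normalised to ACTB, GAPDH, POLR2A; bidirectional fit versus DMSO.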

Read-out in experiment [3]: Transforming Growth Factor (TGFB1), TGFB1 (gene 7040)
Briefly: LTEA_HepaRG_TGFB1: Life Technologies and Expression Analysis (LTEA) Assay for Transforming Growth Factor (TGFB1) Transporter using HepaRG (AID 2283533). The essentials: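 qRT-PCR readout of TGFB1 transcript in HepaRG lysates, normalized to three housekeeping genes; gain or loss of signal fitted relative to 0.5% DMSO vehicle. Exposure: 48 h, 8-point curve from 100 uM, duplicate wells.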

Read-out in a further experiment: TIMP1, TIMP1 (gene 7076)
In words: LTEA_HepaRG_TIMP1: Life Technologies and Expression Analysis (LTEA) Assay for TIMP1 using HepaRG (AID 2283534).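 Also: TaqMan qRT-PCR signal normalized to ACTB GAPDH and POLR2A housekeeping genes.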 The essentials: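 HepaRG, 48 h exposure, 8-pt half-log series from 100 uM in 0.5% DMSO, duplicates; TIMP1 transcript by Fluidigm qRT-PCR, housekeeping-normalized; bidirectional curve fit vs DMSO baseline.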

Read-out in experiment [4]: Tumor necrosis factor receptor 1 (TNFRSF1A), TNFRSF1A (gene 7132)
In words: LTEA_HepaRG_TNFRSF1A: Life Technologies and Expression Analysis (LTEA) Assay for Tumor necrosis factor receptor 1 (TNFRSF1A) using HepaRG (AID 2283535). Put shortly:
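HepaRG, 48 h plating then 48 h chemical exposure, serum-free induction media; 8-pt CRC from 100 uM, half-log, 0.5% DMSO vehicle, duplicates. Readout: TaqMan qRT-PCR (Fluidigm), housekeeping-gene normalized; bidirectional fit vs DMSO.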

Read-out in experiment [5]: Thyroid Hormone Responsive (THRSP), THRSP (gene 7069)
Briefly: LTEA_HepaRG_THRSP: Life Technologies and Expression Analysis (LTEA) Assay for Thyroid Hormone Responsive (THRSP) using HepaRG (AID 2283536). Put shortly:
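Differentiated HepaRG cells treated 48 h in serum-free induction medium with 8 half-log concentrations up to 100 uM (0.5% DMSO), duplicates. THRSP mRNA by TaqMan qRT-PCR normalised to ACTB, GAPDH, POLR2A; bidirectional fit versus DMSO.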

Read-out in experiment [6]: Cellular tumor antigen p53 (Homo sapiens) (UniProt P04637)
Briefly: LTEA_HepaRG_TP53: Life Technologies and Expression Analysis (LTEA) Assay for Tumor Protein P53 (TP53) using HepaRG (AID 2283537). Put shortly: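 TP53 transcript measured by qRT-PCR, normalized to three housekeeping genes, after 48 h treatment of human HepaRG cultures with chemicals from 100 uM downward in half-log steps (0.5% DMSO vehicle, serum-free induction medium). Up- or down-regulation fitted against DMSO.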

Read-out in experiment [7]: UDP glucuronosyltransferase (UGT1A1), UGT1A1 (gene 54658)
In words: LTEA_HepaRG_UGT1A1: Life Technologies and Expression Analysis (LTEA) Assay for UDP glucuronosyltransferase (UGT1A1) using HepaRG (AID 2283538). The essentials: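 HepaRG cells, 0.5% DMSO vehicle, 48 h exposure in serum-free induction medium to 8-point half-log series topping at 100 uM, in duplicate. UGT1A1 mRNA by Fluidigm qRT-PCR, normalized to ACTB/GAPDH/POLR2A; bidirectional fit versus DMSO.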

Read-out in experiment [8]: UDP glucuronosyltransferase (UGT1A6), UGT1A6 (gene 54578)
In words: LTEA_HepaRG_UGT1A6: Life Technologies and Expression Analysis (LTEA) Assay for UDP glucuronosyltransferase (UGT1A6) using HepaRG (AID 2283539). Put shortly: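 qRT-PCR readout of UGT1A6 mRNA (normalized to ACTB/GAPDH/POLR2A) in differentiated HepaRG cells after 48 h chemical exposure; 8 concentrations, top 100 uM, half-log steps, 0.5% DMSO. Bidirectional curve fit relative to DMSO baseline.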

Read-out in experiment [9]: solute carrier (SLCO1B1), SLCO1B1 (gene 10599)
Briefly: LTEA_HepaRG_SLCO1B1: Life Technologies and Expression Analysis (LTEA) Assay for solute carrier (SLCO1B1) using HepaRG (AID 2283530). The essentials:
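SLCO1B1 transcript read by qRT-PCR (Fluidigm arrays), normalized to three housekeeping genes, after 48 h chemical exposure of HepaRG cells; bidirectional concentration-response fitting versus 0.5% DMSO baseline. Eight-point half-log series, maximum 100 uM.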

Structures are written as SMILES. Calls of active or inactive are those of the source. The calls were made as follows: active = hit-call score of the fitted dose curve at least 0.9, where 1 is the maximum; inactive = score below 0.9.

Cellular tumor antigen p53 (Homo sapiens), sequence (P04637 whole entry, looked up): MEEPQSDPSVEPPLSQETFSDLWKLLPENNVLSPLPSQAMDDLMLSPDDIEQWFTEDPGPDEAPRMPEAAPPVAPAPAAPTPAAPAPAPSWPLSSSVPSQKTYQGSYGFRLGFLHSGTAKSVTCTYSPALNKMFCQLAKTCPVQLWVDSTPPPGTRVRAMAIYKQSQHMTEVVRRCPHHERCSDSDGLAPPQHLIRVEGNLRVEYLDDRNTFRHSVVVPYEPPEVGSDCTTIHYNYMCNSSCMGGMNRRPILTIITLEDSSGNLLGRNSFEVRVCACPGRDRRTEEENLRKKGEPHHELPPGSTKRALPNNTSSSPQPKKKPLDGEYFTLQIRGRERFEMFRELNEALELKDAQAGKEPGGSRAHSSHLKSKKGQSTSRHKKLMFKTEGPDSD

On to `CCCN(CC)CC1COC2(CCC(C(C)(C)C)CC2)O1` (configuration not stated), for which the outcome is “inactive” in experiment [1]; “inactive” in [2]; “inactive” in experiment [3]; “inactive” with TIMP1, TIMP1 (gene 7076); “inactive” in experiment [4]; “inactive” in [6]. The call in experiment [7] and in [8] was inactive. The AC50 in experiment [5] is 0.319 µM (active).
`Cc1cnc(C2=NC(C)(C(C)C)C(=O)N2)c(C(=O)O)c1` (configuration not stated): the outcome in experiment [9] is “inactive”; in [1], “inactive”; in [2], “inactive”; in experiment [3] it was “inactive”; in the experiment with TIMP1, TIMP1 (gene 7076), “inactive”; in experiment [4] it was “inactive”. Moreover, the result in [5], in experiment [6], in [7] and in [8] was inactive.
`CCNP(=S)(OC)O/C(C)=C/C(=O)OC(C)C` (configuration not stated): the outcome in experiment [9] was “inactive”; in experiment [1], “inactive”; in experiment [2], “inactive”; in experiment [3], “inactive”; with TIMP1, TIMP1 (gene 7076) it was “inactive”; in [4], “inactive”. For the same compound, the call in [6] and in [8] was inactive. The AC50 in [5] was 32.6 µM (active); in [7], 9.32 µM (active).
On to `Cc1nc(N(C)C)nc(OC(=O)N(C)C)c1C`, for which the outcome was “inactive” in experiment [9]; “inactive” in [1]; “inactive” in experiment [2]; “inactive” in experiment [3]; “inactive” with TIMP1, TIMP1 (gene 7076); “inactive” in [4]. Also, the outcome in experiment [5] and in experiment [8] was inactive. In experiment [7], the concentration at half-maximal activity (AC50) was 13.9 µM (active).
Regarding `CCN(CC)C(=O)C(C)Oc1cccc2ccccc12` (configuration not stated), the outcome was “inactive” in experiment [9]; “inactive” in experiment [1]; “inactive” in experiment [2]; “inactive” in experiment [3]; “inactive” with TIMP1, TIMP1 (gene 7076); “inactive” in [4]. In addition, the outcome in experiment [5], in [6] and in [8] was inactive. In [7], the AC50 was 12.9 µM (active).
On to `Nc1c(Cl)c(Cl)nc(C(=O)O)c1Cl`, for which the outcome in experiment [9] is “inactive”; in experiment [1] it was “inactive”; in [2], “inactive”; in experiment [3], “inactive”; with TIMP1, TIMP1 (gene 7076) it was “inactive”; in experiment [4] it was “inactive”. For the same compound, the outcome in experiment [5], in experiment [6], in experiment [7] and in experiment [8] was inactive.
Turning to `Cc1ccc(N=CN(C)C=Nc2ccc(C)cc2C)c(C)c1`, the outcome in experiment [9] is “inactive”; in experiment [1], “inactive”; in experiment [2] it was “inactive”; in experiment [3] it was “inactive”; with TIMP1, TIMP1 (gene 7076) it was “inactive”; in experiment [4] it was “inactive”. The outcome in experiment [5], in experiment [6] and in experiment [8] was inactive. The half-maximal activity concentration (AC50) in experiment [7] was 39.3 µM (active).
Take `COCc1cnc(C2=NC(C)(C(C)C)C(=O)N2)c(C(=O)O)c1` (configuration not stated): the outcome in [9] was “inactive”; in experiment [1] it was “inactive”; in experiment [2], “inactive”; in [3], “inactive”; with TIMP1, TIMP1 (gene 7076), “inactive”; in experiment [4] it was “inactive”. For the same compound, the compound was called inactive in experiment [5], in experiment [7] and in experiment [8].
As for `CCSC(=O)N1CCCCCC1`, the outcome in [9] is “inactive”; in [1] it was “inactive”; in [2] it was “inactive”; in experiment [3], “inactive”; with TIMP1, TIMP1 (gene 7076), “inactive”; in experiment [4], “inactive”. The outcome in experiment [5], in experiment [6], in experiment [7] and in [8] was inactive.
Turning to `COP(=S)(OC)SCn1nnc2ccccc2c1=O`, the outcome in [9] is “inactive”; in [1], “inactive”; in experiment [2] it was “inactive”; in experiment [3], “inactive”; in the experiment with TIMP1, TIMP1 (gene 7076), “inactive”; in experiment [4], “inactive”. The call in [5], in [6] and in [8] was inactive. The half-maximal activity concentration (AC50) in experiment [7] is 43.2 µM (active).
`CS(=O)(=O)c1ccc(C(=O)C2C(=O)CCCC2=O)c([N+](=O)[O-])c1`: the outcome in experiment [9] is “inactive”; in experiment [1] it was “inactive”; in [2] it was “inactive”; in experiment [3], “inactive”; with TIMP1, TIMP1 (gene 7076), “inactive”; in [4], “inactive”. The compound was called inactive in experiment [5], in experiment [6], in experiment [7] and in [8].

As a reminder, the AC50 is the midpoint of the concentration-response curve, whichever way the signal moves.
